# In PubChem BioAssay (Tox21):
# Inconclusive results are not listed. The source made the active and inactive calls. Calls follow the shape of the dose curve; as a rule, active = well fitted curve in the direction sought with a large enough effect in the repeat runs; inconclusive = weak or mixed curves; inactive = no such curve, though single readings can be large; an effect the other way counts as inactive or inconclusive.
# Assay: A CellTox Green Cytotoxicity Assay to monitor cytotoxicity in HepG2 cells - 24 hour (AID 1224878); also: nearly all actives have a fitted effect of over 45% in size; also: potency is read from the fitted curve at half-maximal effect
# Conditions: CellTox Green fluorescence; series mostly up to 76.8 µM; cytotoxicity: at the top concentration
# Outline: (§1)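 Continuous culture of HepG2 cells with a membrane-impermeant DNA dye; rising fluorescence marks dead cells. Compound exposure lasted up to 40 h at 37 C, with reads every 8 h from 0 h.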
# % is scaled to controls: 0 for no effect and ±100 for the full control effect.
Compound,cytotoxicity,Potency
CCc1c(Br)c(Br)c(Br)c(Br)c1Br,9.56% (inactive),
COc1cccc(O)c1,-1.83% (inactive),
CCCCOC(=O)C(C)CC (stereo not drawn),0.246% (inactive),
CCOC(=O)COc1ccc(C)cc1,10.6% (inactive),
CCCCN(C)C,2.69% (inactive),
[O]=[Zr],-2.9% (inactive),
Cc1cnccn1,-17.2% (inactive),
OCCCS,8.27% (inactive),
O=C(O)CCn1c2c(c3ccccc31)C[C@H](NS(=O)(=O)c1ccc(F)cc1)CC2,-20.8% [at 35.3 µM] (inactive),
Brc1ccccn1,-12.6% (inactive),
O=C1C=CC(=O)N1c1ccccc1,,13.8 µM (active)
COc1cc(C(=O)NS(=O)(=O)c2ccccc2C)ccc1Cc1cn(C)c2ccc(NC(=O)OC3CCCC3)cc12,-0.472% [at 35.3 µM] (inactive),
CCCCCCCCCCCCCc1ccccc1,-24.8% [at 35.3 µM] (inactive),
NCCCCCCNCCCCCCN,-0.5% (inactive),
Cc1cccc(Br)c1,-1.67% (inactive),
CC(C)CCOCCC(C)C,-13.9% (inactive),
CCc1cccc(C)c1,-13.6% (inactive),
Cc1cccc(C)n1,0.819% (inactive),

Compound,cytotoxicity,Potency
c1cc2c3c(c1)ccc1cccc(c13)C2,1.7% (inactive),
Clc1cccnc1,1.08% (inactive),
Cc1ccc(O)cn1,-2.8% (inactive),
O=S(O)O,-9.86% [at 15.8 µM] (inactive),
C[Si](C)(C)Cl,-1.4% (inactive),
CCOCN(C(=O)CS(=O)(=O)O)c1c(C)cccc1CC,-14.6% (inactive),
Cc1c(-c2ccc(O)cc2)n(Cc2ccc(OCCN3CCCCCC3)cc2)c2ccc(O)cc12,,19 µM (active)
COc1ccc(C#N)cc1,3.31% (inactive),
C=CC(=O)OCCN(CC)CC,2.81% (inactive),
OCCC(O)CO (stereo not drawn),28.5% (inactive),
Cn1cccc1,-13.7% (inactive),
CCOC(OCC)C(=O)c1ccccc1,-0.0177% (inactive),
CCCCCCCCCCCC(=O)N(CC)CC,15.6% (inactive),
CC(=O)O[C@@H]1C[C@@H]2CC[C@@]1(C)C2(C)C,-6.58% (inactive),
C=C(C)C(=O)OCCC[Si](Cl)(Cl)Cl,-13.3% (inactive),
O=C(O)CCCCCCC(=O)O,7.8% (inactive),
CCCCCCCCCCCCCOP(=O)(O)O,-14.3% (inactive),
O=C1OC(OC(=O)c2cccnc2Nc2cccc(C(F)(F)F)c2)c2ccccc21 (stereo not drawn),-2.82% [at 35.3 µM] (inactive),

# Assay: A CellTox Green Cytotoxicity Assay to monitor cytotoxicity in HepG2 cells - 40 hour (AID 1224879); also: nearly all actives have a fitted effect of over 40% in size; also: potency is read from the fitted curve at half-maximal effect
# Conditions: CellTox Green fluorescence; series mostly up to 76.8 µM; cytotoxicity increase: at the top concentration
# Outline: as §1
Compound,cytotoxicity increase,Potency
CCc1c(Br)c(Br)c(Br)c(Br)c1Br,11% (inactive),
COc1cccc(O)c1,-0.348% (inactive),
CCCCOC(=O)C(C)CC (stereo not drawn),2.26% (inactive),
CCOC(=O)COc1ccc(C)cc1,10.4% (inactive),
CCCCN(C)C,1.4% (inactive),
[O]=[Zr],0.111% (inactive),
Cc1cnccn1,-19% (inactive),
OCCCS,11.2% (inactive),
O=C(O)CCn1c2c(c3ccccc31)C[C@H](NS(=O)(=O)c1ccc(F)cc1)CC2,-17.3% [at 35.3 µM] (inactive),
Brc1ccccn1,-11.6% (inactive),
O=C1C=CC(=O)N1c1ccccc1,,12.3 µM (active)
COc1cc(C(=O)NS(=O)(=O)c2ccccc2C)ccc1Cc1cn(C)c2ccc(NC(=O)OC3CCCC3)cc12,6.28% [at 35.3 µM] (inactive),
CCCCCCCCCCCCCc1ccccc1,-24.6% [at 35.3 µM] (inactive),
NCCCCCCNCCCCCCN,1.71% (inactive),
Cc1cccc(Br)c1,1.02% (inactive),
CC(C)CCOCCC(C)C,-16.1% (inactive),
CCc1cccc(C)c1,-13.2% (inactive),
Cc1cccc(C)n1,3.48% (inactive),

Compound,cytotoxicity increase,Potency
c1cc2c3c(c1)ccc1cccc(c13)C2,1.21% (inactive),
Clc1cccnc1,-0.764% (inactive),
Cc1ccc(O)cn1,-1.01% (inactive),
O=S(O)O,-12.9% [at 15.8 µM] (inactive),
C[Si](C)(C)Cl,-5.2% (inactive),
CCOCN(C(=O)CS(=O)(=O)O)c1c(C)cccc1CC,-19.5% (inactive),
Cc1c(-c2ccc(O)cc2)n(Cc2ccc(OCCN3CCCCCC3)cc2)c2ccc(O)cc12,,8.49 µM (active)
COc1ccc(C#N)cc1,8.61% (inactive),
C=CC(=O)OCCN(CC)CC,-0.95% (inactive),
OCCC(O)CO (stereo not drawn),24.4% (inactive),
Cn1cccc1,-15.2% (inactive),
CCOC(OCC)C(=O)c1ccccc1,-2.96% (inactive),
CCCCCCCCCCCC(=O)N(CC)CC,20.5% (inactive),
CC(=O)O[C@@H]1C[C@@H]2CC[C@@]1(C)C2(C)C,-6.99% (inactive),
C=C(C)C(=O)OCCC[Si](Cl)(Cl)Cl,-16.8% (inactive),
O=C(O)CCCCCCC(=O)O,7.48% (inactive),
CCCCCCCCCCCCCOP(=O)(O)O,-10.4% (inactive),
O=C1OC(OC(=O)c2cccnc2Nc2cccc(C(F)(F)F)c2)c2ccccc21 (stereo not drawn),7.96% [at 35.3 µM] (inactive),

# Assay: qHTS RealTime-Glo MT Cell Viability Assay in HEK293 cells - 0 hour (AID 1224880); also: top concentration of the series differs between compounds; nearly all actives have a fitted effect of over 45% in size
# Conditions: RealTime-Glo luminescence; series mostly up to 76.8 µM; activity change, negative = cytotoxicity: at the top concentration
# Outline: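 qHTS format; HEK293 cells with NanoLuc/prosubstrate reagent, 37 C/5% CO2 for 5 h pre-dosing; compounds 23 nL in DMSO; luminescence at each time point reflects viable cells.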
row,Compound,"activity change, negative = cytotoxicity"
1,CCc1c(Br)c(Br)c(Br)c(Br)c1Br,4.6% (inactive)
2,COc1cccc(O)c1,11.7% (inactive)
3,CCCCOC(=O)C(C)CC (stereo not drawn),14.5% (inactive)
4,CCOC(=O)COc1ccc(C)cc1,14.8% (inactive)
5,CCCCN(C)C,-3.04% (inactive)
6,[O]=[Zr],4.94% (inactive)
7,Cc1cnccn1,13.7% (inactive)
8,OCCCS,6.21% (inactive)
9,O=C(O)CCn1c2c(c3ccccc31)C[C@H](NS(=O)(=O)c1ccc(F)cc1)CC2,1.51% [at 35.3 µM] (inactive)
10,Brc1ccccn1,-1.93% (inactive)
11,O=C1C=CC(=O)N1c1ccccc1,-6.46% (inactive)
12,COc1cc(C(=O)NS(=O)(=O)c2ccccc2C)ccc1Cc1cn(C)c2ccc(NC(=O)OC3CCCC3)cc12,-20.7% [at 35.3 µM] (inactive)
13,CCCCCCCCCCCCCc1ccccc1,-2.49% [at 35.3 µM] (inactive)
14,NCCCCCCNCCCCCCN,-0.739% (inactive)
15,Cc1cccc(Br)c1,-8.7% (inactive)
16,CC(C)CCOCCC(C)C,7.78% (inactive)
17,CCc1cccc(C)c1,0.114% (inactive)
18,Cc1cccc(C)n1,14.9% (inactive)

row,Compound,"activity change, negative = cytotoxicity"
1,c1cc2c3c(c1)ccc1cccc(c13)C2,3.23% (inactive)
2,Clc1cccnc1,-3.3% (inactive)
3,Cc1ccc(O)cn1,-1.84% (inactive)
4,O=S(O)O,10.2% [at 15.8 µM] (inactive)
5,C[Si](C)(C)Cl,-4.07% (inactive)
6,CCOCN(C(=O)CS(=O)(=O)O)c1c(C)cccc1CC,-0.554% (inactive)
7,Cc1c(-c2ccc(O)cc2)n(Cc2ccc(OCCN3CCCCCC3)cc2)c2ccc(O)cc12,-6.1% [at 35.3 µM] (inactive)
8,COc1ccc(C#N)cc1,-5.72% (inactive)
9,C=CC(=O)OCCN(CC)CC,7.15% (inactive)
10,OCCC(O)CO (stereo not drawn),15.5% (inactive)
11,Cn1cccc1,-0.231% (inactive)
12,CCOC(OCC)C(=O)c1ccccc1,0.582% (inactive)
13,CCCCCCCCCCCC(=O)N(CC)CC,-3.94% (inactive)
14,CC(=O)O[C@@H]1C[C@@H]2CC[C@@]1(C)C2(C)C,3.28% (inactive)
15,C=C(C)C(=O)OCCC[Si](Cl)(Cl)Cl,-4.08% (inactive)
16,O=C(O)CCCCCCC(=O)O,21% (inactive)
17,CCCCCCCCCCCCCOP(=O)(O)O,-3.68% (inactive)
18,O=C1OC(OC(=O)c2cccnc2Nc2cccc(C(F)(F)F)c2)c2ccccc21 (stereo not drawn),-0.13% [at 35.3 µM] (inactive)
